# Source: PubChem BioAssay (NCI)
# Values joined by “and” are separate entries in the source; they are usually repeats but may differ in a detail not shown here. Identical values can stand only once. Compounds without any hit were thinned out: in the full panel of roughly 83,000, 20% have a hit.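 Single-concentration screen, 48 h exposure, 96-well plates. Endpoint: percent growth. Below 10 = active.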 Active and inactive are the calls of the source.
# Columns and labels:
# Assay in all cases: NCI-60 one-dose screen, 48 h (100 = growth as untreated, 0 = no growth, -100 = all killed)
# Conditions in all cases: 10 µM unless noted
# NCI-H23 lung = tested on: NCI-H23 lung
# NCI-H226 lung = tested on: NCI-H226 lung
# NCI-H322M lung = tested on: NCI-H322M lung
# HOP-62 NSCLC = tested on: HOP-62 NSCLC
# NCI-H460 lung = tested on: NCI-H460 lung
# NCI-H522 lung = tested on: NCI-H522 lung
# A549/ATCC NSCLC = tested on: A549/ATCC NSCLC
# 786-0 renal = tested on: 786-0 renal
# DU-145 prostate = tested on: DU-145 prostate
# K-562 leukemia = tested on: K-562 leukemia
# MALME-3M melanoma = tested on: MALME-3M melanoma
# MDA-MB-231 breast = tested on: MDA-MB-231 breast
# RXF 393 renal = tested on: RXF 393 renal
# SF-268 CNS = tested on: SF-268 CNS
# SF-295 CNS = tested on: SF-295 CNS
# SF-539 CNS = tested on: SF-539 CNS
# UACC-257 melanoma = tested on: UACC-257 melanoma
# M14 melanoma = tested on: M14 melanoma
# COLO 205 colon = tested on: COLO 205 colon
SMILES,growth (NCI-H23 lung),growth (NCI-H226 lung),growth (NCI-H322M lung),growth (HOP-62 NSCLC),growth (NCI-H460 lung),growth (NCI-H522 lung),growth (A549/ATCC NSCLC),growth (786-0 renal),growth (DU-145 prostate),growth (K-562 leukemia),growth (MALME-3M melanoma),growth (MDA-MB-231 breast),growth (RXF 393 renal),growth (SF-268 CNS),growth (SF-295 CNS),growth (SF-539 CNS),growth (UACC-257 melanoma),growth (M14 melanoma),growth (COLO 205 colon)
O=c1c2ccccc2nc(-c2ccccc2Cl)n1-c1nnc(C(F)(F)F)s1,-0.336% (active),42.9% (inactive),17.6% (inactive),58.7% (inactive),24.7% (inactive),-23.4% (active),37.3% (inactive),22.4% (inactive),56.8% (inactive),11.4% (inactive),-11.5% (active),52.3% (inactive),38.9% (inactive),38.8% (inactive),12% (inactive),19.7% (inactive),30% (inactive),35.1% (inactive),
COc1cc2c(cc1OC)-c1c3c(cc4c1[C@@H](C2)N(C)CC4)OCO3,51.3% (inactive),51% (inactive),36.9% (inactive),44.3% (inactive),17.3% (inactive),5.61% (active),53.3% (inactive),40.2% (inactive),45.3% (inactive),13.1% (inactive),54.3% (inactive),55.1% (inactive),35.2% (inactive),50.5% (inactive),51.6% (inactive),34.1% (inactive),35.5% (inactive),54.9% (inactive),31.4% (inactive)
CC(=O)c1cccc(S(=O)(=O)F)c1,100% (inactive),97.2% (inactive),95.6% (inactive),98.4% (inactive),109% (inactive),89.8% (inactive),98.6% (inactive),98.4% (inactive),108% (inactive),112% (inactive),98.7% (inactive),104% (inactive),98.8% (inactive),108% (inactive),83.1% (inactive),89.1% (inactive),99.2% (inactive),91.3% (inactive),
O=S(=O)(F)c1cccc(Cl)c1C[P+](c1ccccc1)(c1ccccc1)c1ccccc1,108% (inactive),93.4% (inactive),97.9% (inactive),93.3% (inactive),106% (inactive),88.8% (inactive),93.9% (inactive),104% (inactive),109% (inactive),77.2% (inactive),90.4% (inactive),98.6% (inactive),,105% (inactive),92.3% (inactive),103% (inactive),89.7% (inactive),102% (inactive),99.9% (inactive)
NC(=O)Oc1cc(OC(N)=O)cc(N(CCCl)CCCl)c1,50% (inactive),79.5% (inactive),111% (inactive),58.5% (inactive),23.9% (inactive),17.9% (inactive),50.6% (inactive),28.6% (inactive),34.3% (inactive),55.2% (inactive),80.6% (inactive),97.9% (inactive),,39.7% (inactive),,23.3% (inactive),57.2% (inactive),49.4% (inactive),86.8% (inactive)
Oc1cc(Cl)ccc1Oc1ccc(Cl)cc1Cl,7.13% (active),99.7% (inactive),97.6% (inactive),20.5% (inactive),3.2% (active),-4.34% (active),37.5% (inactive),86.4% (inactive),14.5% (inactive),11% (inactive),5.91% (active),8.82% (active),-9.98% (active),21.5% (inactive),7.37% (active),14.7% (inactive),21.4% (inactive),22.1% (inactive),105% (inactive)
O=C1C=C(N2CC2)c2ccccc2C1=O,41.4% (inactive),92% (inactive),91.1% (inactive),76% (inactive),23.2% (inactive),52.7% (inactive),54.3% (inactive),104% (inactive),12.1% (inactive),9.26% (active),106% (inactive),88.8% (inactive),85.9% (inactive),51.6% (inactive),23.6% (inactive),63.3% (inactive),83.1% (inactive),63.6% (inactive),
CCOC(=O)C1C(C=C(C)C)C1(C)C (stereo not given),101% (inactive),107% (inactive),140% (inactive),98.7% (inactive),103% (inactive),97.5% (inactive),98.9% (inactive),105% (inactive),108% (inactive),155% (inactive),140% (inactive),106% (inactive),114% (inactive),101% (inactive),101% (inactive),93.5% (inactive),106% (inactive),106% (inactive),109% (inactive)
CN1CCc2cc3c(cc2C1O)OCO3 (stereo not given),109% (inactive),36% (inactive) and 105% (inactive),127% (inactive) and 98.7% (inactive),103% (inactive) and 99.1% (inactive),-48.6% (active) and 107% (inactive),-63.4% (active) and 109% (inactive),96.2% (inactive) and 106% (inactive),100% (inactive) and 91.9% (inactive),101% (inactive) and 103% (inactive),96.7% (inactive),31% (inactive) and 88.7% (inactive),97.6% (inactive) and 111% (inactive),87.8% (inactive) and 114% (inactive),83.2% (inactive) and 101% (inactive),86.7% (inactive) and 94.8% (inactive),33.5% (inactive) and 93% (inactive),99.2% (inactive) and 111% (inactive),102% (inactive) and 99% (inactive),92.9% (inactive) and 111% (inactive)
O=P(O)(Nc1ccccc1)Nc1ccccc1,91.1% (inactive),102% (inactive),90.6% (inactive),83.3% (inactive),99.2% (inactive),85.6% (inactive),91% (inactive),93.7% (inactive),97% (inactive),51.9% (inactive),94.3% (inactive),109% (inactive),93.9% (inactive),102% (inactive),96.1% (inactive),91.6% (inactive),89.3% (inactive),88.4% (inactive),115% (inactive)
CCCC1CCCCC12C(=O)NC(=O)NC2=O (stereo not given),97.2% (inactive) and 101% (inactive),91.1% (inactive),105% (inactive) and 94.3% (inactive),107% (inactive),101% (inactive) and 109% (inactive),95.5% (inactive) and 89.7% (inactive),104% (inactive) and 98.2% (inactive),102% (inactive) and 96.6% (inactive),104% (inactive) and 109% (inactive),101% (inactive),86.4% (inactive) and 112% (inactive),89.3% (inactive) and 120% (inactive),104% (inactive) and 110% (inactive),105% (inactive) and 102% (inactive),95.5% (inactive) and 108% (inactive),97.1% (inactive) and 111% (inactive),103% (inactive) and 94.1% (inactive),96.4% (inactive) and 96.9% (inactive),104% (inactive) and 110% (inactive)
COc1ccc(CN)cc1OC,101% (inactive) and 104% (inactive),113% (inactive) and 105% (inactive),135% (inactive) and 96.9% (inactive),107% (inactive) and 101% (inactive),124% (inactive) and 102% (inactive),107% (inactive) and 98.5% (inactive),108% (inactive) and 102% (inactive),105% (inactive) and 101% (inactive),111% (inactive) and 106% (inactive),131% (inactive),96.8% (inactive),109% (inactive) and 107% (inactive),126% (inactive),108% (inactive) and 98.9% (inactive),104% (inactive),105% (inactive) and 99.3% (inactive),106% (inactive) and 101% (inactive),110% (inactive) and 98.7% (inactive),
OCCN=Cc1c[nH]c2ccccc12,91.6% (inactive),83.5% (inactive),102% (inactive),85.1% (inactive),103% (inactive),95.2% (inactive),95.2% (inactive),95.7% (inactive),114% (inactive),,104% (inactive),68.6% (inactive),118% (inactive),107% (inactive),89.9% (inactive),99.4% (inactive),110% (inactive),97.3% (inactive),112% (inactive)
CN(C)c1ccc(C=C2C(=O)NC(=O)NC2=O)cc1,70.8% (inactive),97.6% (inactive),123% (inactive),110% (inactive),102% (inactive),69.6% (inactive),,109% (inactive),102% (inactive),109% (inactive),96.4% (inactive),88.2% (inactive),94% (inactive),93.5% (inactive),95.5% (inactive),96.7% (inactive),-19.7% (active),86.5% (inactive),107% (inactive)
C[C@]12CCc3nc(-c4ccc(O)c(O)c4)sc3C1=CC[C@@H]1[C@@H]2CC[C@]2(C)C(=O)CC[C@@H]12,69% (inactive),65% (inactive),80% (inactive),80.8% (inactive),93.8% (inactive),8.61% (active),61.2% (inactive),75.3% (inactive),75.3% (inactive),56% (inactive),62.9% (inactive),56% (inactive),91.2% (inactive),81.5% (inactive),104% (inactive),56.4% (inactive),91.4% (inactive),63.1% (inactive),
